An excerpt weighted towards active compounds, which were near 6.1% of everything screened.
ATXN viability: viability counter-screen for ATXN expression inhibitors. S2 cells (HEK-293 line with an ATXN2-luciferase reporter) viability, CellTiter-Fluor protease fluorescence, 24 h. Potency, µM (doses to about 56.7 µM), actives largely listed as cytotoxic. hit rate 0.49% among 400,000; further: nearly all actives have a fitted effect of over 40% in size
RORg inh: blocks mouse ROR gamma transcriptional activity. P51450. Drosophila S2 Gal4-RORgamma UAS-luciferase reporter, 20 h. Potency, µM (doses to about 53.6 µM), most hits filed as inhibitors. hit rate 5.4% among 310,000; further: nearly all actives have a fitted effect of over 60% in size
Target sequence (P51450 whole entry, looked up, the tested form may be a part): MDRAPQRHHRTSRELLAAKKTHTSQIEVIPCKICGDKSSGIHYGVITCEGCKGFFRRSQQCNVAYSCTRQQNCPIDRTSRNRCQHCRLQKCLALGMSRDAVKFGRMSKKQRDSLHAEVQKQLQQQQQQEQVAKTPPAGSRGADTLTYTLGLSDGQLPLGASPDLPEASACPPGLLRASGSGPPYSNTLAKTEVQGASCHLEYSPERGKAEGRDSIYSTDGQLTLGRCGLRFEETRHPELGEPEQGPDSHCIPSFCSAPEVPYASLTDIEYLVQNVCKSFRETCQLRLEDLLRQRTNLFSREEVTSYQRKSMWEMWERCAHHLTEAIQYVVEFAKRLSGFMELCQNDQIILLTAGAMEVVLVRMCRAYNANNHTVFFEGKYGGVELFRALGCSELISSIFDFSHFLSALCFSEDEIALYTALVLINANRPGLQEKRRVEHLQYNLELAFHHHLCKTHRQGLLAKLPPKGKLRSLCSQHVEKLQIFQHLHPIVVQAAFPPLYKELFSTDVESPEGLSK
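Drosophila S2 cells stably expressing Gal4-DBD/mouse RORγ fusion under metallothionein promoter plus UAS-luciferase; compound 1 h, then 700 uM CuSO4 induction for 20 h at ambient temperature; inhibition read as reduced luminescence.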
ATXN2 expr inh: ATXN2 expression inhibition | HEK-293 ATXN2-luciferase reporter, luminescence, 24 h | AID 1745845 | hit rate 0.72% among 360,000 | Potency, µM (doses to about 57 µM), most hits filed as inhibitors; further: nearly all actives have a fitted effect of over 55% in size
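ATXN2-luciferase reporter cells (luciferase flanked by upstream and downstream ATXN2 gene portions) were treated 24 h at 37 °C with compounds at up to 57 uM. SteadyGlo luminescence gave expression; GF-AFC fluorescence gave viability.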
HepG2 tox: kills HepG2 cells in TGF-b inhibitor counter-screen. HepG2 CAGA-GFP viability, ATP luminescence, 18 h. Potency, µM (series often up to 46.1 µM), actives largely listed as cytotoxic. hit rate 0.76% among 410,000
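HepG2 CAGA-GFP cells (1000/well, DMEM with 1% FBS) received compound, then TGF-beta at 500 pg/mL final, and were incubated 18 hours at 37 degrees C. Viability was read by CellTiter-Glo luminescence. Media-only wells were set as complete cell-killing and DMSO as no toxicity.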
TGFb inhibitor: TGF-b pathway inhibition. HepG2 CAGA-GFP TGF-b/SMAD3 reporter, GFP fluorescence, 18 h; TGF-beta stimulated, 500 pg/mL final. Potency, µM (top dose mostly 46.1 µM), hits mostly inhibitors. hit rate 1.2% among 410,000. AID 588855; further: nearly all actives have a fitted effect of over 65% in size
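GFP signal (ex488/em500-530) from TGF-beta-stimulated HEPG2 CAGA-GFP cells, 500 pg/mL final, 18 h at 37 degrees C in DMEM plus 1% FBS, normalized to unstimulated and DMSO-stimulated controls.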
VP16 counter: inhibits Gal4-VP16 luciferase reporter, ROR gamma counter-screen; AID 2546; Potency, µM (doses to about 53.6 µM), usual class: inhibitors; hit rate 3.5% among 310,000; Drosophila S2 Gal4-VP16 UAS-luciferase, luminescence, 20 h;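 further: Gal4-VP16 expression switched on by copper sulfate through the metallothionein promoter; nearly all actives have a fitted effect of over 50% in size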
A number is an active result; . = inactive; ? = inconclusive; / = no result given. The call rests on the fitted dose curve; in most records, active means well fitted curve in the direction sought with a large enough effect; inconclusive means small, poorly fitted or top-dose-only effect, or another doubt; inactive means no such curve, though single readings can be large; an effect the other way counts as inactive or inconclusive.

SMILES | ATXN viability | RORg inh | ATXN2 expr inh | HepG2 tox | TGFb inhibitor | VP16 counter
COc1ccccc1-c1cc2c(c(OC)c1)OCCN(CCC(C)c1ccc(C)o1)C2 (centres undefined) | . | / | / | / | / | /
CCN1/C(=C/C=C/c2oc3ccc(-c4ccccc4)cc3[n+]2CC)Oc2ccc(-c3ccccc3)cc21 | / | 12.6µM | 9.47µM | . | . | 0.355µM
COC(CNC(=O)c1ccc2c(=O)n(Cc3ccc(Cl)cc3)c(=S)[nH]c2c1)OC | . | ? | . | . | . | .
CCNC(=O)c1c(NC(=O)Cc2coc3cc(C)ccc23)sc2c1CCCC2 | . | / | . | . | . | /
CCCn1c(C(C)Nc2nc(-c3ccc(OC)cc3)cs2)nc2ccccc21 (centres undefined) | ? | 7.9µM | . | . | . | ?
O=c1c2ccccc2nc(-c2ccc([N+](=O)[O-])cc2)n1O | . | . | . | . | . | 3.98µM
COc1cc(Nc2ncc3c(n2)CCN(Cc2cc(Br)cs2)C3)cc(OC)c1 | . | / | . | . | ? | /
Cc1ccc(/C=C/C(=O)N2CC(=O)Nc3ccccc32)o1 | . | ? | . | . | . | 16µM
C=CCSc1nc(N(CC)CC)c2sccc2n1 | . | 11µM | . | . | . | .
Cc1ccc(/C=N\NC(=O)c2cncc(Br)c2)o1 | . | 5.01µM | . | . | . | ?
NS(=O)(=O)c1ccc(N/N=C/c2cn(-c3ccccc3)nc2-c2cccs2)cc1 | . | ? | . | 11µM | 10µM | ?
CCOC(=O)CSc1cc(-c2ccccc2)nc2ncnn12 | ? | . | . | . | . | 11.2µM
COc1cccc(N2CCN(C(=O)c3nc(-c4ccc(Cl)cc4)n4c3CCCCC4)CC2)c1 | ? | / | . | . | 16µM | /
CN(Cc1ccccc1)c1nnc(NC(=O)Nc2cccc(Br)c2)s1 | / | / | / | . | ? | /
COc1cc2c[n+](C)c3c4ccccc4ccc3c2cc1OC | . | / | . | . | . | /
O=C1CS/C(=N/N=C/c2ccc(OS(=O)(=O)c3ccccc3)cc2)N1 | ? | . | . | . | . | ?
CCOC(=O)C1CCN(S(=O)(=O)c2cccc(-c3cn4cc(C)ccc4n3)c2)CC1 | . | . | . | . | . | 18µM
Cc1c(Cl)c(C(=O)Nc2nc3ccccc3n2CCN2CCCCC2)nn1C | / | ? | / | / | / | .
O=C(COc1ccccc1)Nc1cccc(-c2nc3cc4ccccc4cc3[nH]2)c1 | ? | 1µM | . | 10µM | ? | 2µM
C=CC(=O)Nc1cccc(Nc2nc(N[C@H]3CC[C@H](N(C)C)CC3)nc3c2ncn3C(C)C)c1 | 2µM | / | 1µM | . | 0.71µM | /
CCOC(=O)N1CCN(C(=O)/C(=C/c2ccc(F)cc2)NC(=O)c2ccccc2)CC1 | . | / | . | . | . | /
COc1ccc(Cl)cc1C(=O)Nc1sc2c(c1C(=O)OC(C)C)CCCC2 | . | / | . | . | . | /
O=C(CNc1cccc2ccccc12)N/N=C/c1ccc[nH]1 | . | 5µM | . | . | . | 14µM
Cc1ccc(C)c(NC(=S)c2nc3ccccc3s2)c1 | . | 0.4µM | . | . | . | 0.71µM
CCN(C(=O)COC(=O)c1cccc2ccccc12)c1c(N)n(Cc2ccccc2)c(=O)[nH]c1=O | . | / | . | . | . | /
SMILES | ATXN viability | RORg inh | ATXN2 expr inh | HepG2 tox | TGFb inhibitor | VP16 counter
COc1ccc2nc(-n3c(O)c(C4=c5ccccc5=NC4=O)[nH]c3=S)sc2c1 | . | 13µM | . | . | . | ?
C(=C\c1ccco1)/c1nc2ccccc2[nH]1 | . | . | / | . | . | .
COc1cc(C2c3cc4c(cc3OC(Nc3ccc(C(=O)O)cc3)C2C)OCO4)cc(OC)c1OC (centres undefined) | ? | / | . | . | ? | /
S=c1[nH]nc(-c2ccc(Cl)cc2)n1-c1ccc(Cl)cc1 | . | 7.08µM | . | . | . | 7.08µM
CCn1c(O)c(N=Nc2ccc3ccccc3n2)c2ccccc21 | . | ? | / | . | ? | .
NNC(=O)c1ccc(O)cc1O | ? | 1.26µM | . | . | . | 3.16µM
CN(C)CCC(=O)c1ccc2c(c1)OCO2 | . | 2.2µM | . | . | ? | 6.3µM
CCc1ccn2cc(-c3cc(-c4ccccc4)no3)nc2c1 | ? | . | / | 10µM | ? | .
Cc1ccc(C2=NN(CC(=O)NCCc3ccc(Cl)cc3)C(=O)CC2)cc1 | / | / | / | . | 11µM | /
C=CC[C@H](CC(=O)N(CCO)Cc1ccccc1)C(=O)NC[C@@H](OC(=O)[C@@H](CC=C)Cc1ccc(F)cc1)c1ccccc1 | / | / | ? | . | ? | /
O=C(Cn1nc(C(F)(F)F)c2c1CCCC2)Nc1ccc(F)c(Cl)c1 | ? | / | ? | . | 11µM | /
COc1ccc(-n2c(=O)c3ccc(C(=O)NCc4ccc(C)cc4)cc3n(CC(=O)Nc3cccc(F)c3)c2=O)cc1 | . | / | . | . | . | /
COc1ccc(-c2nc3cc(C)ccn3c2NCc2ccc3c(c2)OCO3)cc1 | . | 7.1µM | / | . | ? | ?
Cc1coc2cc3oc(=O)c(CC(=O)NCc4cccc(Cl)c4)c(C)c3cc12 | / | / | / | . | ? | /
COc1ccc(CC2=NN3C([C@@H](CCc4ccccc4)[C@@H](C)O)=NC(C)C3C(=O)N2)cc1OC (some centres undefined) | / | / | . | / | / | /
Cc1cccc(-c2nnc(C3CCN(S(=O)(=O)c4cccc(Cl)c4)CC3)o2)c1 | 1.41µM | / | 1.58µM | . | ? | /
O=C(Nc1cccc(F)c1)c1ccc2snnc2c1 | . | / | . | . | . | /
CS(=O)(=O)Nc1cccc(-c2ccc3ncnc(NCc4cccs4)c3c2)c1 | / | ? | / | / | / | .
COc1ccccc1-c1nnc(NC(=O)CSc2nncn2C)s1 | . | 8.9µM | / | . | . | ?
O=C(NCc1ccc(F)cc1)c1ccc(CSCc2cccc(Cl)c2)o1 | ? | / | ? | . | ? | /
CC(C)Oc1ccccc1NC(=O)CSc1nc2ccccc2c(=O)n1C | . | ? | / | . | ? | .
CCOC(=O)c1cnc(-n2nc(C)cc2C)nc1N(C)C | . | 1.12µM | . | . | . | 4.47µM
CN(Cc1ncc[nH]1)Cc1cn(-c2ccccc2)nc1-c1ccc2c(c1)OCO2 | ? | . | . | . | . | .
CN(C)c1ccc(/C=C/c2ccc3cc(N)ccc3n2)cc1 | / | / | / | . | . | /
CCCC(=O)OCCNc1cc(Sc2nccn2C)c2nonc2c1[N+](=O)[O-] | / | 5.62µM | 20µM | . | 15.8µM | 5.01µM
FC(F)(F)c1cnc(C(c2ccccc2)c2ncn[nH]2)c(Cl)c1 (centres undefined) | . | . | . | . | . | .
Oc1ccc(C=NNc2ccccn2)c(O)c1 | ? | / | ? | . | . | /

Compound activity as filed in PubChem.
